Biological target: Stress-70 protein, mitochondrial (UniProt P38646)
Test: cross-link between two proteins; cross-linking mass spectrometry

Sequence of V-type proton ATPase subunit D, P57746 (P57746 whole entry): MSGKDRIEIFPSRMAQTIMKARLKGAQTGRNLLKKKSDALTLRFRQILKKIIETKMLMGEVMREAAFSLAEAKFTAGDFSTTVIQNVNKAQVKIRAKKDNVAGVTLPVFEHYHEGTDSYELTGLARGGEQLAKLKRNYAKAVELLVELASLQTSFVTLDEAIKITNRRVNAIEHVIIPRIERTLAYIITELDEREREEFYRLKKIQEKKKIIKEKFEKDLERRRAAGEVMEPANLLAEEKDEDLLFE

Listed as a hit, yes:
Mitochondrial import inner membrane translocase subunit TIM44, O43615
Electron transfer flavoprotein subunit beta, P38117
Pyrroline-5-carboxylate reductase 1, mitochondrial, P32322

Biological target: V-type proton ATPase 116 kDa subunit a 1 (UniProt Q9Z1G4)
Test: as above

Sequence of V-type proton ATPase 116 kDa subunit a 1 (Q9Z1G4 whole entry): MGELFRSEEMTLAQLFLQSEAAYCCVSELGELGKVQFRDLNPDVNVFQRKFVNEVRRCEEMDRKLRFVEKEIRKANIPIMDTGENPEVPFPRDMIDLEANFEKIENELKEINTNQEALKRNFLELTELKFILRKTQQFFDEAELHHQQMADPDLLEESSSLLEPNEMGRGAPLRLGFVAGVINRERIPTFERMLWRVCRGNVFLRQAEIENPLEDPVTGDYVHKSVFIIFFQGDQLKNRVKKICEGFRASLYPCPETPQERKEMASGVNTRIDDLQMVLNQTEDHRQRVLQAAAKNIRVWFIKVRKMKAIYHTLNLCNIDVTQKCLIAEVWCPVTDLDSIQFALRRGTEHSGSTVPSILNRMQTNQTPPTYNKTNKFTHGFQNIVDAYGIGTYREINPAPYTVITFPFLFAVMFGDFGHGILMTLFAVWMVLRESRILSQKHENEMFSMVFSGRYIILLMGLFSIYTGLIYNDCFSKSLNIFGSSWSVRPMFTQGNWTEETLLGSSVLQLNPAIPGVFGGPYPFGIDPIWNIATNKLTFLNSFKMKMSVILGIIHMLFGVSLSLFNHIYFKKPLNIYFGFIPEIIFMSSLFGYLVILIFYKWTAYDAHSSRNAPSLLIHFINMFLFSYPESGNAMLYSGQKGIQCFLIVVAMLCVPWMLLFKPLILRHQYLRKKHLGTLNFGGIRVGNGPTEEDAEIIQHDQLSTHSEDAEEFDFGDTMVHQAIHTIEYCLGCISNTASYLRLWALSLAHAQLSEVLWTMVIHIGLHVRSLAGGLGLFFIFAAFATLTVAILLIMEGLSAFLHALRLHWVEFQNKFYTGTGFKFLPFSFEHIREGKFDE

Listed as a hit, yes:
V-type proton ATPase subunit H, Q8BVE3
Vesicle-associated membrane protein 1, Q62442
V-type proton ATPase subunit S1, Q9R1Q9

Biological target: V-type proton ATPase subunit B, brain isoform (UniProt P62814)
Test: as above

Sequence of V-type proton ATPase subunit B, brain isoform (P62814 whole entry, canonical isoform): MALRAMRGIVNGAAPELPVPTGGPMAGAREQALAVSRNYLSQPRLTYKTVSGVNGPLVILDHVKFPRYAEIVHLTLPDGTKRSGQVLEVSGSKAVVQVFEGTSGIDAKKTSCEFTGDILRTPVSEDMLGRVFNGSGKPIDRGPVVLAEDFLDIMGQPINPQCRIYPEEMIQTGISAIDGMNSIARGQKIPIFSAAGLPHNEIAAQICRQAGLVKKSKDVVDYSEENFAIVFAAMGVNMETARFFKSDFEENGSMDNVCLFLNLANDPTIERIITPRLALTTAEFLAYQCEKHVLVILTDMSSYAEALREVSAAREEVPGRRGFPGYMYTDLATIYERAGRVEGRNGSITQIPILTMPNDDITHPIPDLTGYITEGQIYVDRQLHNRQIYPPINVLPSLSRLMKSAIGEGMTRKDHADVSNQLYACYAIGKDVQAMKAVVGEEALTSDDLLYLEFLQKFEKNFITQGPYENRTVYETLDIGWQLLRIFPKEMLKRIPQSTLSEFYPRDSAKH

Listed as a hit, yes:
V-type proton ATPase subunit D, P57746
V-type proton ATPase subunit E 1, P50518
V-type proton ATPase catalytic subunit A, P50516
